D3 antag: qHTS of D3 Dopamine Receptor Antagonist: qHTS; D(3) dopamine receptor (Homo sapiens), P35462; D3R cells, DiscoveRx beta-arrestin luminescence, antagonist mode; hits give low values; max response, negative = inhibition, %; actives 2.5% (n = 360,000); AID 652054, 2013; in the data active = max response below about -50%; inconclusive = no clear call, values can overlap the other calls; also: % is scaled to controls: 0 for no effect and ±100 for the full control effect
Target sequence (P35462 whole entry, looked up): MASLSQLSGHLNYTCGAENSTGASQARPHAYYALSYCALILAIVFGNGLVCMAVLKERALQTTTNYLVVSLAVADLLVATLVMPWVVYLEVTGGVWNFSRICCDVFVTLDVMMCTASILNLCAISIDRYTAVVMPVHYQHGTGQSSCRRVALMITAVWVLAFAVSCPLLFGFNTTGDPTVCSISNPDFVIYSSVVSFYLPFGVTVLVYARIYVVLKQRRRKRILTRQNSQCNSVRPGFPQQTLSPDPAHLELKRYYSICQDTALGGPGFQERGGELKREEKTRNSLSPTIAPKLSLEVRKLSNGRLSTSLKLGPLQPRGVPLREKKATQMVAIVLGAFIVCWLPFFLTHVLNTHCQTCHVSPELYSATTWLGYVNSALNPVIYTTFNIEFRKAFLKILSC
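Cells plated overnight at 1500 cells/well, then exposed to library compounds with dopamine controls for 90 minutes at 37 degrees C. DiscoveRx reagent added for 30–60 minutes at room temperature; luminescence read, quantitative HTS format.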
D3 ag: qHTS of D3 Dopamine Receptor Agonist: qHTS | D3R DiscoveRx beta-arrestin cells, luminescence, 90 min | max activation, % | D(3) dopamine receptor (Homo sapiens), P35462 | actives 0.58% (n = 410,000); in the data active = max activation above about 30%; also: 0% is about no effect
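Cells at 1500/well, incubated overnight, then treated with pinned compounds (dopamine as control) for 90 min at 37 degrees C. DiscoveRx reagent added for 30 - 60 minutes at room temperature; luminescence read.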
D1 potentiator: Potentiators of Human D1 Dopamine Receptor: qHTS | D(1A) dopamine receptor (Homo sapiens), P21728 | HEK293 TREx D1 cells, calcium flux, dopamine EC20 potentiation | potentiation, % at 10 µM | actives 0.036% (n = 360,000) | AID 504651, 2011; in the data active = potentiation above about 30%; also: 0% is about no effect
D1 agonist: Allosteric Agonists of the Human D1 Dopamine Receptor: qHTS; D(1A) dopamine receptor (Homo sapiens), P21728; HEK293 T-REx D1 cells, calcium flux, agonist mode; activation, % at 2 µM; actives 1% (n = 360,000); AID 504660, 2011; in the data active = activation above about 30%; also: 0% is about no effect
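Agonism was scored from calcium flux recorded over 180 s (1 read/s) after pintool compound addition, following a 10-cycle baseline. Cells were inducible force-coupled HEK293 TREx D1, plated overnight at 30 C and loaded with no-wash calcium dye.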
D1 antagonist: Antagonist of Human D 1 Dopamine Receptor: qHTS; D(1A) dopamine receptor (Homo sapiens), P21728; HEK293 TREx D1 cells, calcium flux, dopamine EC80; hits give low values; activity change, negative = inhibition, % at 10 µM; actives 3.2% (n = 360,000); AID 504652, 2011; in the data active = activity change below about -30%; also: % is scaled to controls: 0 for no effect and ±100 for the full control effect
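Allosteric or orthosteric antagonism assessed as attenuation of the calcium response to EC80 dopamine, added 180 s after compound, in induced HEK293 Trex D1 cells loaded with no-wash calcium dye.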
* marks the source's active call; other numbers are inactive results; ? = inconclusive; . = no result given. Rows were chosen to be rich in hits. Some 6% of all compounds tested hit in one or more screens of this group.

SMILES	D3 antag	D3 ag	D1 potentiator	D1 agonist	D1 antagonist
COc1ccc(CC(=O)NCc2ccc3c(c2)CCN3C(=O)c2ccc(Cl)cc2)cc1OC	.	-14.7	-3.8	5.8	-7.0
CCOC(=O)c1cnc2cc(-c3ccc(OCC)cc3)nn2c1-c1ccccc1	.	35.6*	-2.5	4.7	0.4
Brc1ccc2[nH]ncc2c1	-7.3	1.3	-6.1	2.4	-31.9*
CS(=O)(=O)Nc1nnc(SCC(=O)Nc2cccc([N+](=O)[O-])c2)s1	2.9	7.6	-3.8	1.8	-78.6*
CCCCN(CCCNC(=O)c1cc(Nc2ccc(OC)c(OC)c2)nc2ccccc12)Cc1ccccc1	.	6.7	-1.1	0.2	-4.3
CC(=O)c1ccc(N2CCN(CC(O)COC(c3ccccc3)c3ccccc3)CC2)cc1 (stereo not given)	-69.2*	-23.0	-7.3	-2.9	-2.7
COCCCn1c(SCC(=O)Nc2ccc(OC)cc2)nc2c(sc3ccccc32)c1=O	.	6.2	1.1	3.2	-22.1
COc1ccc(CCNc2nc(-c3ccc(OC)c(OC)c3)cc(C(F)(F)F)n2)cc1OC	.	38.1*	-0.3	8.1	-19.8
CN1CCN(c2oc(COc3ccc(-c4ccccc4)cc3)nc2C#N)CC1	-4.1	-32.0	-9.6	20.8	-34.8*
O=C(NCCc1ccc(F)cc1)c1cccc(NC(=O)c2ccccc2)c1	-6.7	-6.6	-5.7	2.6	-2.2
O=c1cc(N2CCN(Cc3ccccc3)CC2)[nH]c(=O)n1-c1cccc(C(F)(F)F)c1	7.8	1.4	-0.2	-2.0	6.5
COc1ccc(O)c(C(=O)c2cnc3c(c2)c(C)nn3CCO)c1	5.8	4.6	-3.8	0.2	8.3
CCC1CCc2sc(C(=O)NCC(c3ccccc3OC)N3CCCC3)cc2C1 (stereo not given)	?	-19.2	.	8.9	21.2
CC1CCC(N2CCN(S(=O)(=O)Cc3ccccc3)CC2)CC1 (stereo not given)	4.2	0.6	2.9	4.6	6.3
Cc1c(C(=O)N(C)C)sc(NC(=O)c2cc([N+](=O)[O-])cc([N+](=O)[O-])c2)c1C#N	-91.2*	-3.5	4.4	1.9	7.5
CN1CCN(c2ccc(S(=O)(=O)N3CCCCC3)cc2NC(=O)Cc2ccc(Cl)cc2)CC1	?	-20.8	5.3	91.3*	-14.2
Cc1ccc(NC(=O)Cn2c(=O)n(Cc3nc(-c4ccccc4)no3)c(=O)c3ccccc32)c(C)c1	.	1.9	0.9	1.2	2.9
CC(=Nc1ccccc1)C1=C(O)C(Cc2cccc(F)c2)NC1=O (stereo not given)	-14.7	-8.4	.	.	.
O=C(CSc1nnc(CNC(=O)c2ccccc2F)n1-c1ccccc1)Nc1ccccc1F	.	-9.5	-1.9	0.5	-16.5
CC(C)(C)C(=O)Cn1c(=O)n(-c2ccc(Cl)c(Cl)c2)c(=O)c2c3c(sc21)CCCC3	.	-5.7	-0.3	0.5	-11.1
CCN(CC(=O)NC1CCS(=O)(=O)C1)S(=O)(=O)c1cc(C)ccc1C (stereo not given)	5.8	2.5	-11.7	0.1	-55.0*
O=[N+]([O-])c1ccc(NC(=S)NCCc2ccc(F)cc2)cc1	-19.0	-6.4	-13.1	16.9	-25.5
O=C(NCCc1cccs1)C1CCC(=O)N(CCc2cccc(F)c2)C1 (stereo not given)	0.4	2.9	1.6	-0.8	2.4
O=S(=O)(c1ccc2c(c1)OCCO2)N1CCN(S(=O)(=O)c2c(Cl)cc(C(F)(F)F)cc2Cl)CC1	.	.	1.8	4.3	-14.4
COc1ccc(-c2csc(NC(=O)/C(N=Nc3ccccc3)=C(\C)O)n2)cc1	.	.	-0.1	2.1	-12.4
SMILES	D3 antag	D3 ag	D1 potentiator	D1 agonist	D1 antagonist
CN(C)S(=O)(=O)N(CC(=O)Nc1ccccc1)c1ccccc1	-54.0*	-9.8	-3.4	7.2	4.7
CC1CCc2sc(C(=O)NN=C3CCC(c4ccccc4)CC3)cc2C1 (stereo not given)	-1.3	-5.4	4.0	1.3	4.2
CCN(CC)c1ccc(/C=C(/C#N)c2nc3ccc(C)cc3[nH]2)c(OC(C)C)c1	?	-28.0	-2.1	100.0*	-21.6
Cc1cc(OC(C)C(=O)NC2CCN(Cc3ccccc3)CC2)c2c(C)cc(=O)oc2c1 (stereo not given)	-62.0*	-17.6	9.0	4.4	-5.2
COCCNC(=O)CCn1c(=O)[nH]c2cc(OC)c(OC)cc2c1=O	.	-5.5	4.8	0.4	-6.3
CCOC(=O)c1ccc(NC(=O)NCc2ccccc2)cc1	-21.7	-5.5	-5.8	6.6	-9.1
Clc1cccc(OCCN2CCNCC2)c1	-20.6	26.4	1.8	2.1	-2.8
COc1cccc(CN2CCN(CCCc3ccccc3)C(CCO)C2)c1OC (stereo not given)	-20.1	-20.7	-2.8	0.1	0.2
Cc1ccc(NC(=O)c2ccc(NCCCN3CCOCC3)c([N+](=O)[O-])c2)cc1Cl	-50.7*	-14.5	-4.2	0.3	1.9
O=C(NC1CCS(=O)(=O)C1)c1ccc(N2CCCCC2)c([N+](=O)[O-])c1 (stereo not given)	11.4	2.6	-2.1	1.2	-20.0
Cc1ccc(-c2nnc(COC(=O)c3ccco3)o2)cc1	-95.4*	-5.1	-0.6	5.6	4.5
COc1ccc(CN2CCC3CC2c2cc(Cl)ccc23)cc1 (stereo not given)	-59.1*	-71.7	.	.	.
O=C1/C(=C\c2ccc(O)cc2)SC(=S)N1c1cccnc1	-28.1	-10.2	-5.8	66.0*	-2.0
C[C@@H]1CN([C@H](C)CO)C(=O)c2cc(NC(=O)Nc3ccc4c(c3)OCO4)ccc2O[C@H]1CN(C)Cc1ccncc1	4.3	31.7*	.	.	.
c1ccc2c(CNc3ccc(CNc4ncn[nH]4)cc3)cccc2c1	?	-8.5	-6.5	10.7	-45.8*
COc1ccc(-c2csc3ncnc(N4CCN(c5ccccc5O)CC4)c23)cc1	9.1	-6.6	-15.1	43.9*	-19.8
CC1=C(C(=O)Nc2cccnc2)C(c2ccccc2)n2nc(-c3ccc(O)cc3)nc2N1 (stereo not given)	.	-1.6	-2.7	2.0	-21.9
COc1ccc2[nH]c(C(=O)N3CCNCC3)cc2c1OC	2.5	-5.4	-4.4	2.2	-41.3*
CNc1nc(Oc2ccccc2C(=O)OC)nc(SC)n1	-8.8	0.1	-5.3	1.2	-40.3*
CC(C(=O)NC(C)(C)C)N1C(=O)c2cccc3cccc(c23)C1=O (stereo not given)	-13.8	-8.0	-4.2	1.0	-71.4*
Cc1cc(Cl)cc(Cl)c1OCCN1CCCC1	-12.0	-13.6	-0.2	3.2	-31.0*
COc1cc(Br)c(CN2C(=O)NC3(CCCCCC3)C2=O)cc1OC	-13.6	-19.9	-5.7	16.1	5.7
C#CCOCCOCCOCCNc1nc(N2CCN(C(=O)[C@H]([C@@H](C)CC)n3cc(CCCCN)nn3)CC2)nc(N2CCN(C(=O)[C@H](CCCCN)n3cc(CC(C)O)nn3)CC2)n1 (stereo not given in full)	-17.8	-5.0	-9.8	2.6	-13.3
CC(C)Oc1ccc(CNC(=O)Cn2c(=O)c3cccn3c3cccnc32)cc1	9.6	1.5	-16.3	0.7	-81.4*
CCc1ccc(-n2c(=O)c3cccnc3n2CC(=O)Nc2cc(F)ccc2F)cc1	.	1.4	-4.2	9.0	-4.3

Screening results (PubChem)
